Experimental findings from PubChem BioAssay AID743279 (National Center for Advancing Translational Sciences (NCATS), 2014) are described below.

Out of some 360,000 compounds screened, about 17,000 (4.7%) were called active. Another 5% or so got no clear call; they are omitted. For the sample, actives were picked, then their nearest neighbours and some compounds at random. Unmarked numbers belong to inactive results. Cut-off read from the data, not from the text of the source: active = activity change below about -50%; inconclusive = mostly about -30% to -49%; inactive = weaker than that.
% is set by controls: 0 for no effect and ±100 for the full control effect.

The nature of the assay: qHTS for Inhibitors of Inflammasome Signaling: IL-1-beta AlphaLISA Primary Screen. The settings on record: THP-1 LPS/ATP IL-1B secretion, 16 h, at 57.5 µM, hits give low values. From the text: Inflammasomes are a set of intracellular multi-protein complexes that enable autocatalytic activation of inflammatory caspases and drive the innate immune response to counter harmful agents. […] A qHTS assay, based on AlphaLISA technology, was developed to screen the Molecular Libraries Small Molecule Repository (MLSMR) to look for novel inflammasome inhibitors. The assay detects IL-1B using AlphaLISA anti-IL-1B acceptor and donor beads. A decreased emission signal, indicating reduced IL-1B secretion, is the desired outcome for this assay. NIH Chemical Genomics Center [NCGC] NIH Molecular Libraries Probe Centers Network [MLPCN] MLPCN Grant: MH095513 Assay Provider: Shyam Biswal Ph.D., Johns Hopkins University Immunity. 2012 Jul 27;37(1):85-95. PMID: 22819042 [2] Curr Pharm Des. 2012;18(16):2320-8. PMID: 22390695
Three microliters containing 3000 THP-1 cells were dispensed into the wells of solid, white, tissue culture treated Greiner 1,536-well plates. Library compounds and positive control, Glyburide, were pin-transferred (23 nL) by a Kalypsys pin-tool equipped with a 1,536-pin array, resulting in final compound concentration ranges of 2.5 nM to 57.5 uM. After 1 hr of cell culture incubation (37 °C, 5% CO2), 1 microL of 1 microg/mL lipopolysaccharide (250 ng/mL, final) and 5 mM ATP (1.25 mM, final) were added to stimulate the cells. After 16 hr of cell culture incubation with the compounds, 1.5 uL of anti-IL-1B acceptor beads (6 ug/mL, final) and biotinylated antibody (0.6 nM, final) were added to the plate, followed by a 1 hr incubation at ambient temperature. To detect the secreted IL-1B, 1.5 uL of AlphaLISA SA-Donor beads (24 ug/mL, final) were added, followed by 30 min of incubation in the dark at ambient temperature. The AlphaLISA signal was read by a PerkinElmer EnVision plate reader with an ultrasensitive luminescence detector and 1536 Plate HTS AlphaScreen aperture (excitation of 680nm and emission of 615nm).
For orientation: In qHTS, concentration-response curves come from the screen itself.
With `O=C1NC(=O)N(c2ccccc2)C(=O)/C1=C/c1ccc([N+](=O)[O-])s1`, the activity change was -11.6%. In the case of `Cc1cccc(N2C(=O)NC(=O)/C(=C\c3cnn(-c4ccccc4)c3)C2=O)c1` it was -60% (active); in that of `CC(C)CN1Cc2cc(N3CCCCC3)ccc2-n2nncc2C1`, -4.66%. To `O=P(OC1=CCCCC1)(c1ccccc1)c1ccccc1` belongs -4.62%. To `CC(=O)NC(=O)NC(C)Cc1ccccc1` (stereo not given) belongs 11.5%; to `COC(=O)COc1cc(C)cc2oc(=O)c3c(c12)CCCC3`, 22.7%; to `CCC1(CC(C)c2ccccc2)C(=O)NC(=O)NC1=O` (stereo not given), -0.699%. Take `Cc1ccc(C(C)C)c(OCC(=O)N2CCN(CC(=O)N3CCOCC3)CC2)c1`: the activity change is -9.54%.

On to `CCNc1nc2[nH]c(=O)c3c(c2s1)OC(N)=C(C#N)C3c1cccs1` (stereo not given), for which the activity change is -64% (active).

In the case of `OC1/C(=C/c2ccc(C(F)(F)F)cc2)N2CCC1CC2` (stereo not given), the activity change is 22.5%. To `N#CC1=C(N)Oc2c(c(=O)oc3ccccc23)C1c1ccccc1OC(=O)c1cccs1` (stereo not given) belongs -86.1% (active); to `CCOC(=O)C1(c2ccccc2)CCN(CC(O)c2ccc(NC(C)=O)cc2)CC1` (stereo not given), -10.2%. To `COC(=O)C1=C(c2ccc(OCc3ccccc3)cc2)C[C@@H]2CC[C@H]1N2C(=O)NCc1ccc(Cl)cc1` belongs 4.2%. In the case of `COc1ccc(Br)cc1CNCCc1cccc(Cl)c1` it was -72.2% (active). On to `O=C(CCNS(=O)(=O)c1ccccc1)Nc1ccc(Cl)cc1C(=O)c1ccccc1`, for which the activity change is -63% (active). On to `Cc1nc2ccccc2c(=O)n1-c1ccc(Cl)cc1Cl`, for which the activity change was -2.71%. To `c1ccc(C(CN2CCCCC2)c2ccccc2)cc1` belongs -8.96%; to `CCOc1ccc(-c2cc(C)[n+](CCN(CC)CC)c(-c3ccc(OCC)cc3)c2)cc1`, -82.5% (active); to `C[N+]12CN3CN(CN(C3)C1)C2`, 1.54%. In the case of `CCOC(=O)CC(SP1(=S)OCC2(CCCCO2)C(C2CCCCO2)O1)C(=O)OCC` (stereo not given) it was 17.2%. In the case of `O=c1c2ccccc2nc(-c2ccccc2)n1-c1ccccn1` it was 17.2%; in that of `CC(=O)C1(O)CCC2C3CCC4=C(Cl)C(=O)CCC4(C)C3CCC21C` (stereo not given), -20.8%. As for `O=C(CCC(=O)N1C[C@H]2C[C@@H](C1)c1cccc(=O)n1C2)NCc1ccccc1C(F)(F)F`, the activity change was -1.41%. In the case of `COc1ccc(-n2nnnc2C(c2cccc3ccccc23)N2CCC(n3c(=O)[nH]c4ccccc43)CC2)cc1` (stereo not given) it was -8.75%; in that of `COc1ccc(NC(=O)N2Cc3ccccc3-n3nncc3C2)cc1`, -5.29%; in that of `COc1ccccc1N=Nc1c(O)[nH]c(=S)[nH]c1=O`, 56.6%. Turning to `CCOc1ccc(C2SCC(=O)Nc3c2c(C)nn3C2CCOC(C)(C)C2)cc1` (stereo not given), the activity change is 13.7%. To `COc1ccc(CNCCc2ccc3c(c2)OCO3)c(OC)c1OC` belongs -11.8%; to `Cn1c(O)c(C(=Nc2ccc(F)cc2)c2ccccc2)c(=O)n(C)c1=O`, 3%; to `CCOP(=S)(OCC)SCOC(=O)NCC(=O)OC`, 0.573%. To `O=c1c2ccccc2nc(/C=C/c2ccc(F)cc2)n1-c1ccccc1O` belongs -94.1% (active); to `COC(=O)C1=C(c2ccc(F)cc2OCc2ccccc2)C[C@@H]2CC[C@H]1N2C(=O)NCc1ccc(Cl)cc1`, -55.3% (active). To `Cc1ccc(-n2c(C)cc(/C=C3\C(=O)NC(=O)N(C)C3=O)c2C)cc1C` belongs -4.58%. For the compound `CCC1(C)CC(CCNCc2ccc(N(C)C)cc2)(c2ccc(F)cc2)CCO1` (stereo not given), the activity change is -72.1% (active). To `COc1cccc(N2C(=O)NC(=O)/C(=C\c3ccc([N+](=O)[O-])s3)C2=O)c1` belongs -0.584%; to `COC(=O)C[C@H]1CC[C@H]2NC[C@@H](O)COC[C@@H]2O1`, 0%; to `CC1=CC(=Cc2sc3ccccc3[n+]2C)C=C(C)O1`, -51.7% (active). Turning to `CC(CC(C#N)(c1ccccc1)c1ccccc1)N1CCCCC1` (stereo not given), the activity change was -2.29%. To `CCC(C)(O)C(=O)OC1C(=O)OC2CC3C(C)=CC(=O)C(O)C3(C)C3C4(O)OCC23C1C(C)C4O` (stereo not given) belongs -100% (active). In the case of `CC1C2Cn3c(nc4ccccc43)C1N(C)O2` (stereo not given) it was 32.4%; in that of `COC(=O)CN(CCCl)P1(=O)OCCCN1CCCl` (stereo not given), 41.8%; in that of `CN1CCC(OC(=O)c2cccc(F)c2)CC1`, -22%.

Regarding `ClC(Cl)(Cl)c1ccccc1`, the activity change is -9.44%. In the case of `CN1CCN(C(=S)SCC(=O)Nc2ccc(Cl)cc2C(=O)c2ccccc2)CC1` it was -88% (active).

`COc1ccc(CNCCc2c[nH]c3ccccc23)cc1OC`: the activity change is -24.9%. In the case of `CCOC(=O)c1cccc(C2=C(CNC(=O)c3ccncc3)[C@H]3CC[C@@H](C2)N3Cc2ccccc2)c1` it was 41.7%; in that of `COC(=O)C1=C(c2ccc(OCc3ccccc3)cc2)C[C@@H]2CC[C@H]1N2C(=O)NCc1cccc(F)c1`, -12.8%; in that of `CC1=C(C(=O)Nc2ccccc2)S(=O)(=O)CCO1`, -86.7% (active).

For `COc1cc(C(=O)N2Cc3ccc(Br)cc3-n3nncc3C2)cc(OC)c1OC`, the activity change was -13.4%. To `CC=C(C)C(=O)OC1CCN2CC=C(COC(=O)C(O)(C(C)OC)C(C)(C)O)C12` (stereo not given) belongs 12.9%; to `Cc1ccnc(-n2c(C)cc(/C=C3\C(=O)NC(=S)N(C)C3=O)c2C)c1`, -79.4% (active); to `O=C1NCN(c2ccccc2)C12CCN(C(c1cccs1)c1nnnn1C1CCCCC1)CC2` (stereo not given), -18.5%. In the case of `COc1cc(-n2c(=S)[nH]c3ccc(C)cc3c2=O)c(Cl)cc1Cl` it was 71.7%; in that of `Cc1ccc(OC(=O)N(C)C[C@@H]2OCc3cnnn3CCCC(=O)N([C@H](C)CO)C[C@@H]2C)cc1`, 37.1%. In the case of `S=C(NCCc1ccccc1)N1Cc2cc(N3CCOCC3)ccc2-n2nncc2C1` it was -27%; in that of `CC1([N+](=O)[O-])COP(=O)(Nc2ccc(F)cc2)OC1` (stereo not given), 15.6%.

In the case of `COc1ccc(-c2nc(CS(=O)CC(=O)N3CCC4(CC3)OCCO4)c(C)o2)cc1` (stereo not given), the activity change was -1.15%. In the case of `Cc1ncoc1C(=O)NCC1=C(c2cccc3ccccc23)C[C@@H]2CC[C@H]1N2Cc1ccco1` it was -7.11%. To `CC(=CCOc1ccc2ccc(=O)oc2c1)C1=CC(=O)C(C)(C)O1` belongs -91.3% (active); to `O=C(O)C1CSC(c2cccnc2)N1` (stereo not given), 0%.
